Measured values taken from PubChem BioAssay (NCI).
Where “and” joins values, the source holds several entries; their conditions need not be identical. Identical values can stand only once. This is part of a sample that, as a whole, favours compounds with a hit. Of some 79,000 tested, about 15% had one in any assay. A structure can be active in one record and inactive in another. Calls of active or inactive are those of the source. No stated cut-off is given here; in the data, active means growth inhibition above about 70%; inactive means the rest.

Legend:
[1] = NCI Yeast Anticancer Drug Screen. Data for the rad50 strain (AID 155);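 further: 0% = growth of vehicle-only cultures of the same strain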; details: S. cerevisiae rad50 strain growth inhibition, stronger effect = higher value
In short: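 A DNA repair-deficient yeast mutant serves as the test organism; compound-induced growth inhibition is calculated against vehicle-treated cells.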

[2] = NCI Yeast Anticancer Drug Screen. Data for the mec2-1 strain (AID 157); details: S. cerevisiae mec2-1 strain, stronger effect = higher value
In short: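 Each compound was tested on mec2-1 yeast, a strain altered in DNA damage repair or cell cycle control. Growth inhibition is reported relative to vehicle.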

[3] = NCI Yeast Anticancer Drug Screen. Data for the sgs1 mgt1 strain (AID 161);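 further: 0% = growth of cultures given vehicle only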; details: S. cerevisiae sgs1 mgt1 strain, stronger effect = higher value
In short: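 Read-out: growth inhibition vs vehicle controls. Cells: mutant yeast strain deficient in DNA damage repair.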

[4] = NCI Yeast Anticancer Drug Screen. Data for the cln2 rad14 strain (AID 165);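 further: 0% = growth equal to vehicle treated cultures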; details: S. cerevisiae cln2 rad14 strain, stronger effect = higher value
In short: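 Test compounds were added to cln2 rad14 yeast cultures; inhibition of growth was then determined by comparison with vehicle treatment.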

[5] = NCI Yeast Anticancer Drug Screen. Data for the bub3 strain (AID 167); details: S. cerevisiae bub3 mutant strain, stronger effect = higher value
In short: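 Inhibition values come from growth of compound-treated mutant yeast normalised to vehicle-treated controls.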

[6] = NCI Yeast Anticancer Drug Screen. Data for the mlh1 rad18 strain (AID 175); details: S. cerevisiae mlh1 rad18 strain growth inhibition, stronger effect = higher value
In short: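 Inhibition values reflect reduced growth of mutant yeast versus vehicle-treated controls following compound exposure; the mutations affect DNA damage repair.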

[7] = at 5.0 µM (retest, dose inferred, filed as 0.5)
[8] = at 50.0 µM (retest, dose inferred, filed as 5.0)

Measured: growth inhibition

CC(C)(C)C1=CC(=C/C=C/c2cc(C(C)(C)C)[o+]c(C(C)(C)C)c2)C=C(C(C)(C)C)O1
inactive: [1]; at 50.0 µM 67.3% | [3]; at 50.0 µM 52.5% | [6]; at 50.0 µM 37.5%
active: [1]; [7] 99% | [1]; [8] 93% | [2]; [7] 99% | [2]; [8] 96% | [2]; at 50.0 µM 95.6% | [3]; [7] 99% | [3]; [8] 94% | [4]; [7] 99% | [4]; [8] 94% | [4]; at 50.0 µM 96% | [5]; [7] 99% | [5]; [8] 94% | [5]; at 50.0 µM 94.3% | [6]; [7] 99% | [6]; [8] 95%

CCC1(C2=CCCCC2)C(=O)NC(=S)NC1=O
25.5% (inactive) and 85% (active): [6]; at 50.0 µM
active: [2]; [8] 76% | [3]; [8] 77% | [6]; [8] 79%
inactive: [1]; [7] -101% | [1]; [8] 62% | [1]; at 50.0 µM 8.05% and 60.1% | [2]; [7] -11% | [2]; at 50.0 µM -3.9% and 5.6% | [3]; [7] 22% | [3]; at 50.0 µM 0.6% and 51.5% | [4]; [7] -14% | [4]; [8] 62% | [4]; at 50.0 µM -32.4% and -0.6% | [5]; [7] 4% | [5]; [8] 62% | [5]; at 50.0 µM 6.05% and 34.2% | [6]; [7] 0%

O=C([O][Hg][CH2]C1CC(O)CC([CH2][Hg][O]C(=O)c2ccccc2)O1)c1ccccc1 (stereo not drawn)
active: [1]; [7] 98% | [1]; [8] 98% | [1]; at 50.0 µM 99% | [2]; [7] 98% | [2]; [8] 99% | [2]; at 50.0 µM 99.2% | [3]; [7] 99% | [3]; [8] 99% | [3]; at 50.0 µM 99.3% | [4]; [7] 96% | [4]; [8] 97% | [4]; at 50.0 µM 97.4% | [5]; [7] 97% | [5]; [8] 99% | [5]; at 50.0 µM 98.5% | [6]; [7] 99% | [6]; [8] 99% | [6]; at 50.0 µM 98.6%

COc1cc(C(=O)CCN(CCCl)CCCl)cc(OC)c1OC
active: [1]; at 50.0 µM 95.5% | [2]; at 50.0 µM 97.3% | [3]; [8] 82% | [3]; at 50.0 µM 97.2% | [4]; at 50.0 µM 99.5% | [5]; [8] 82% | [5]; at 50.0 µM 93.2% | [6]; [8] 83% | [6]; at 50.0 µM 97.1%
inactive: [1]; [7] -1% | [1]; [8] 68% | [2]; [7] 0% | [2]; [8] 67% | [3]; [7] 13% | [4]; [7] 0% | [4]; [8] 55% | [5]; [7] -3% | [6]; [7] 13%

C[CH2][Sn]([CH2]C)([O]C(C)=O)[O][Sn]([CH2]C)([CH2]C)[O]C(C)=O
inactive: [1]; [7] 23% | [1]; at 50.0 µM 64% | [2]; [7] 24% | [2]; at 50.0 µM 60.1% | [3]; [7] 15% | [4]; [7] 30% | [4]; [8] 68% | [5]; [7] 21% | [6]; [7] 26%
active: [1]; [8] 80% | [2]; [8] 91% | [3]; [8] 82% | [3]; at 50.0 µM 84.8% | [4]; at 50.0 µM 86.1% | [5]; [8] 78% | [5]; at 50.0 µM 84.3% | [6]; [8] 86% | [6]; at 50.0 µM 89.1%

O=[N+]([O-])c1ccc(SC2CCCCCCC2Cl)c([N+](=O)[O-])c1 (stereo not drawn)
inactive: [1]; [7] 6% | [1]; [8] 22% | [1]; at 50.0 µM 22.1% | [2]; [7] 8% | [2]; [8] 41% | [2]; at 50.0 µM 4.3% | [3]; [7] 10% | [3]; at 50.0 µM 30.1% | [4]; [7] -1% | [4]; [8] 29% | [4]; at 50.0 µM 14.8% | [5]; [7] 15% | [5]; at 50.0 µM 20.5% | [6]; [7] 7% | [6]; [8] 53%
active: [3]; [8] 76% | [5]; [8] 85% | [6]; at 50.0 µM 72.8%

CC(=O)Nc1ccccc1[As](O[As](c1ccccc1)c1ccccc1NC(C)=O)c1ccccc1 (stereo not drawn)
active: [1]; [8] 99% | [1]; at 50.0 µM 99.5% | [2]; [8] 100% | [2]; at 50.0 µM 99.6% | [3]; [8] 100% | [3]; at 50.0 µM 99.5% | [4]; [8] 99% | [4]; at 50.0 µM 99.4% | [5]; [8] 100% | [5]; at 50.0 µM 99.5% | [6]; [8] 99% | [6]; at 50.0 µM 99.5%
inactive: [1]; [7] 39% | [2]; [7] 24% | [3]; [7] 66% | [4]; [7] 37% | [5]; [7] 11% | [6]; [7] 53%

c1cc[c]([Sn]([c]2ccccc2)([c]2ccccc2)[CH]2CCCCC2)cc1
active: [1]; [8] 89% | [1]; at 50.0 µM 92.7% | [2]; [8] 94% | [2]; at 50.0 µM 97.2% | [3]; [8] 93% | [3]; at 50.0 µM 97.7% | [4]; [8] 91% | [4]; at 50.0 µM 98.3% | [5]; [8] 93% | [5]; at 50.0 µM 98% | [6]; [8] 91% | [6]; at 50.0 µM 97%
inactive: [1]; [7] 1% | [2]; [7] 7% | [3]; [7] 20% | [4]; [7] -2% | [5]; [7] 1% | [6]; [7] 19%

CN(C)c1ccc(N=Cc2c([O-])ccc3ccccc23)cc1.[C-]#[O+].[C-]#[O+].[Ir]
active: [1]; at 50.0 µM 83.4% | [3]; at 50.0 µM 78.3% | [4]; at 50.0 µM 77.1% | [5]; at 50.0 µM 82.5% | [6]; at 50.0 µM 71.1%
inactive: [1]; [7] 1% | [1]; [8] 1% | [2]; [7] 15% | [2]; [8] 15% | [2]; at 50.0 µM 60.4% | [3]; [7] -17% | [3]; [8] -17% | [4]; [7] 3% | [4]; [8] 3% | [5]; [7] 2% | [5]; [8] 2% | [6]; [7] 9% | [6]; [8] 9%

COc1ccc(CC2C(=O)NC(C)C(=O)N(C)C3C(=O)N(C)C(Cc4ccc(O)c(c4)Oc4ccc(cc4)C3O)C(=O)NC(C)C(=O)NC(C)C(=O)N2C)cc1 (stereo not drawn)
inactive: [1]; [7] -8% | [2]; [7] 29% | [2]; [8] 69% | [2]; at 50.0 µM 47.5% | [3]; [7] 12% | [3]; [8] 63% | [3]; at 50.0 µM 54.3% | [4]; [7] 27% | [5]; [7] 19% | [5]; at 50.0 µM 65.4% | [6]; [7] 10% | [6]; at 50.0 µM 63%
active: [1]; [8] 80% | [1]; at 50.0 µM 75.9% | [4]; [8] 88% | [4]; at 50.0 µM 84.5% | [5]; [8] 81% | [6]; [8] 87%

Oc1ccc2ccccc2c1O
active: [1]; [8] 81% | [3]; [8] 84% | [5]; [8] 90% | [5]; at 50.0 µM 70% | [6]; [8] 92% | [6]; at 50.0 µM 86.2%
inactive: [1]; [7] 13% | [1]; at 50.0 µM 66.4% | [2]; [7] 3% | [2]; [8] 59% | [2]; at 50.0 µM 50.9% | [3]; [7] 7% | [3]; at 50.0 µM 57.3% | [4]; [7] -5% | [4]; [8] 30% | [4]; at 50.0 µM 34% | [5]; [7] 32% | [6]; [7] 20%
